Consider 20 compounds from PubChem BioAssay.

Active and inactive are the calls of the source. How the calls were made is not given here.

A short description of assay [1]: liver-stage malaria parasite load reduction – cell-based, known kinase inhibitor set, luminescence, hepatoma host viability (AID 624392).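 Further: infected cells incubated roughly two days before readout.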 To be noted: Plasmodium liver stage in hepatoma cells, luciferase luminescence, concentration not given here; liver cell % of control: measured here: host liver cell viability; parasite % of control: stronger effect = lower value.
Assay [2] can be described thus: altered dexamethasone sensitivity, NF-kB reporter, cell-based, luciferase, IL-1B stimulus (AID 624486).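 On percent of negative control (+Dex): 100% = mean signal of vehicle control wells on the plate.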 Conditions: IL-1B + dexamethasone, luminescence; percent of negative control (+Dex): actives lie on both sides, concentration not given here; z-score: measured here: IL-1B alone, no Dex.
Assay [3] has as its target Cellular tumor antigen p53 (Homo sapiens) (UniProt P04637). Nature of the assay: GFP-p53 level modulators in HPV16+ cells – imaging, known kinase inhibitor set, EGFP/DsRed ratio (AID 1053116).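 Further: cells exposed to compounds for 24 h at 37 °C before reading.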 Conditions: GFP-p53 stability, stronger effect = higher value; EGFP object count: measured here: GFP-p53 positive objects count.
Assay [4] in a line: inducers of IRF3 signaling, differentiated THP-1 – cell-based, PMA-stimulated THP-1, luminescence (AID 1053176). To be noted: PMA-differentiated THP-1, IRF3 reporter luminescence; stronger effect = higher value.

Sequence of Cellular tumor antigen p53 (Homo sapiens) (P04637 whole entry, looked up): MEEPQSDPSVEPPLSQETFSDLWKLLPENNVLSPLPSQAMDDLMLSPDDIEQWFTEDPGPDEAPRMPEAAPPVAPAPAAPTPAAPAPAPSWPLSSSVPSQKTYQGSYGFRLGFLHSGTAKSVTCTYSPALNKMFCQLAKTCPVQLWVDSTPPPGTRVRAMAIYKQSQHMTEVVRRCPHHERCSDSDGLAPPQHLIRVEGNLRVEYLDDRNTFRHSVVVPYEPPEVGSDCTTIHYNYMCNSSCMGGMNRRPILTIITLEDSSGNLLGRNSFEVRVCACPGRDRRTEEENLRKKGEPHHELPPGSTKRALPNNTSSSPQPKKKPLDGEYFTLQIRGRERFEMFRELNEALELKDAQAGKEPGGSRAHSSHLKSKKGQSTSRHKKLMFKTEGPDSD

In the case of `O=C1NC(=Nc2ccccc2)SC1=Cc1ccc2ncccc2c1`, in assay [1], the liver cell % of control was determined as 124% and the parasite % of control was 68.1% (inactive). Further, in assay [2], the percent of negative control (+Dex) is 98% (inactive) and the z-score worked out at 0.04. In addition, in assay [3], the EGFP object count was found to be 3 and the EGFP/DsRed ratio is 0.0469 (inactive). Besides, in assay [4], the fraction signal was -0.003 (inactive).
`O=C1NC(=NCCc2ccccn2)SC1=Cc1ccc2ncccc2c1`: in assay [1], the liver cell % of control was 170% and the parasite % of control is 32.1% (inactive). In addition, in assay [2], the percent of negative control (+Dex) was 92.5% (inactive) and the z-score was 0.025. In assay [3], the EGFP object count is 5.5 and the EGFP/DsRed ratio is 0.134 (inactive). Further, the fraction signal in assay [4] is 0.0055 (inactive).
As to `Nc1c(C(=O)c2cccc(-c3ccncc3)c2)cnn1-c1ccc(F)cc1`, in assay [1], the liver cell % of control was found to be 101% and the parasite % of control was 36.5% (inactive). Besides, in assay [2], the percent of negative control (+Dex) was 95.5% (inactive) and the z-score came to 0.895. In assay [3], the EGFP object count is 2 and the EGFP/DsRed ratio is 0.219 (inactive). For the same compound, the fraction signal in assay [4] was -0.003 (inactive).
`Cn1cc(C2=C(Oc3ccccc3)C(=O)NC2=O)c2ccccc21`: in assay [1], the liver cell % of control was found to be 109% and the parasite % of control is 43% (inactive). In addition, in assay [2], the percent of negative control (+Dex) was 102% (inactive) and the z-score worked out at 0.18. In assay [3], the EGFP object count is 41 and the EGFP/DsRed ratio was 0.339 (inactive). In addition, the fraction signal in assay [4] is -0.0005 (inactive).
In the case of `Cn1cc(C2=C(c3cn(C)c4ccc(Cl)cc34)C(=O)NC2=O)c2ccccc21`, in assay [1], the liver cell % of control worked out at 77% and the parasite % of control is 33.5% (inactive). In assay [2], the percent of negative control (+Dex) is 114% (inactive) and the z-score is -1.06. In assay [3], the EGFP object count is 156 and the EGFP/DsRed ratio is 0.929 (active). Moreover, the fraction signal in assay [4] is -0.0075 (inactive).
Regarding `O=C1Nc2ccc(F)c3c(OCCO)cc(-c4ccc[nH]4)c1c23`, in assay [1], the liver cell % of control came out at 83.9% and the parasite % of control was 52.1% (inactive). Also, in assay [2], the percent of negative control (+Dex) is 105% (inactive) and the z-score amounted to 1.54. In assay [3], the EGFP object count was determined as 6 and the EGFP/DsRed ratio is 0.192 (inactive). Moreover, in assay [4], the fraction signal was -0.016 (inactive).
As to `O=C1NC(=NCc2cccs2)SC1Cc1ccc2ncccc2c1` (stereo not given), in assay [1], the liver cell % of control turned out to be 108% and the parasite % of control is 12.8% (inactive). In assay [2], the percent of negative control (+Dex) was 96% (inactive) and the z-score was -0.14. Also, in assay [3], the EGFP object count amounted to 2.5 and the EGFP/DsRed ratio was 0.109 (inactive). Further, in assay [4], the fraction signal is 0.0035 (inactive).
For the compound `CCNC(=O)C1CCCN2C(=O)CCC(NC(=O)C(Cc3ccc(OP(=O)(O)O)cc3)NC(C)=O)C(=O)N12` (stereo not given), in assay [1], the liver cell % of control is 95% and the parasite % of control is 44.7% (inactive). In addition, in assay [2], the percent of negative control (+Dex) is 102% (inactive) and the z-score amounted to 0.145. In addition, in assay [3], the EGFP object count is 6 and the EGFP/DsRed ratio was 0.215 (inactive). Moreover, in assay [4], the fraction signal is -0.0005 (inactive).
For the compound `CC(=O)Nc1ccc2c(c1)C(c1ccccc1Cl)=Nc1c(n[nH]c1C)N2`, in assay [1], the liver cell % of control stood at 93.6% and the parasite % of control was 30.4% (inactive). In assay [2], the percent of negative control (+Dex) is 95% (inactive) and the z-score is -0.58. In assay [3], the EGFP object count was 28.5 and the EGFP/DsRed ratio was 0.33 (inactive). Moreover, in assay [4], the fraction signal was -0.003 (inactive).
In the case of `Cn1cc(C2=C(c3ccccc3)C(=O)NC2=O)c2ccccc21`, in assay [1], the liver cell % of control came out at 104% and the parasite % of control is 41% (inactive). Moreover, in assay [2], the percent of negative control (+Dex) was 96% (inactive) and the z-score is -0.33. In assay [3], the EGFP object count is 9.5 and the EGFP/DsRed ratio was 0.26 (inactive). Further, in assay [4], the fraction signal is -0.001 (inactive).
On to `Cn1cc(C2=C(c3cn(C)c4cc(N)ccc34)C(=O)NC2=O)c2ccccc21`, for which, in assay [1], the liver cell % of control is 85.5% and the parasite % of control is 26.4% (inactive). In assay [2], the percent of negative control (+Dex) is 96% (inactive) and the z-score was -2.26. Also, in assay [3], the EGFP object count is 41.5 and the EGFP/DsRed ratio is 0.462 (inactive). In assay [4], the fraction signal is -0.0115 (inactive).
Consider `CS(=O)(=O)CCn1c(=O)c(Oc2ccc(F)cc2F)cc2cnc(NC3CCOCC3)nc21`, for which, in assay [1], the liver cell % of control was 122% and the parasite % of control was 63% (inactive). Moreover, in assay [2], the percent of negative control (+Dex) was 99% (inactive) and the z-score stood at 0.47. For the same compound, in assay [3], the EGFP object count came to 2 and the EGFP/DsRed ratio is 0.0579 (inactive). In assay [4], the fraction signal is 0.0015 (inactive).
As for `Cc1[nH]nc2c1N=C(c1ccccc1F)c1cc(C#N)ccc1N2`, in assay [1], the liver cell % of control was 96.8% and the parasite % of control was 68.4% (inactive). In addition, in assay [2], the percent of negative control (+Dex) is 157% (active) and the z-score stood at 0.015. In addition, in assay [3], the EGFP object count turned out to be 99.5 and the EGFP/DsRed ratio was 0.814 (active). The fraction signal in assay [4] was 0.0055 (inactive).
For the compound `Cc1[nH]n(-c2ccccc2)c(=O)c1C(=O)c1ccccc1`, in assay [1], the liver cell % of control came to 103% and the parasite % of control is 53.4% (inactive). Besides, in assay [2], the percent of negative control (+Dex) is 97% (inactive) and the z-score turned out to be 0.12. Moreover, in assay [3], the EGFP object count came to 5 and the EGFP/DsRed ratio is 0.115 (inactive). Further, the fraction signal in assay [4] is -0.0005 (inactive).
`CSc1c(C2=C(c3cn(C)c4ccccc34)C(=O)NC2=O)c2ccccc2n1C`: in assay [1], the liver cell % of control came out at 96.3% and the parasite % of control is 78.1% (inactive). In assay [2], the percent of negative control (+Dex) was 110% (inactive) and the z-score came to 0.45. In addition, in assay [3], the EGFP object count came out at 21 and the EGFP/DsRed ratio was 0.217 (inactive). Moreover, the fraction signal in assay [4] is 0.0015 (inactive).
For `Nc1c(C(=O)c2ccc(-c3cccnc3)cc2)cnn1-c1ccc(F)cc1`, in assay [1], the liver cell % of control turned out to be 93.2% and the parasite % of control is 36.7% (inactive). Besides, in assay [2], the percent of negative control (+Dex) is 112% (inactive) and the z-score was 0.835. Further, in assay [3], the EGFP object count is 5.5 and the EGFP/DsRed ratio is 0.226 (inactive). For the same compound, the fraction signal in assay [4] is -0.0025 (inactive).
As to `Fc1ccc(-c2c(-c3ccncc3)n(CCN3CCOCC3)c3cccnc23)cc1`, in assay [1], the liver cell % of control worked out at 113% and the parasite % of control is 63.8% (inactive). Moreover, in assay [2], the percent of negative control (+Dex) was 91.5% (inactive) and the z-score is 0.395. Besides, in assay [3], the EGFP object count came out at 1.5 and the EGFP/DsRed ratio was 0.18 (inactive). Moreover, the fraction signal in assay [4] was -0.0075 (inactive).
Regarding `Cn1cc(C2=C(c3c4n(c5ccccc35)CCNC4)C(=O)NC2=O)c2ccccc21`, in assay [1], the liver cell % of control stood at 79.3% and the parasite % of control is 40.6% (inactive). Also, in assay [2], the percent of negative control (+Dex) is 97.5% (inactive) and the z-score was -0.32. In assay [3], the EGFP object count came to 25 and the EGFP/DsRed ratio is 0.0526 (inactive). In assay [4], the fraction signal is -0.007 (inactive).
As to `NC1=NC(=O)C(=Cc2ccc3ncccc3c2)S1`, in assay [1], the liver cell % of control stood at 101% and the parasite % of control was 50.6% (inactive). For the same compound, in assay [2], the percent of negative control (+Dex) is 100% (inactive) and the z-score is 0.495. For the same compound, in assay [3], the EGFP object count turned out to be 4 and the EGFP/DsRed ratio was 0.204 (inactive). Also, the fraction signal in assay [4] is -0.007 (inactive).
For the compound `Cn1c(=O)c(Oc2ccccc2)cc2cnc(NC3CCOCC3)nc21`, in assay [1], the liver cell % of control was 106% and the parasite % of control is 60.6% (inactive). In assay [2], the percent of negative control (+Dex) was 105% (inactive) and the z-score amounted to 1.03. In assay [3], the EGFP object count is 3.5 and the EGFP/DsRed ratio is 0.0479 (inactive). Moreover, the fraction signal in assay [4] is -0.005 (inactive).
